Source: PubChem BioAssay (National Center for Advancing Translational Sciences (NCATS))
A selection: hits, their analogues and other compounds. The true share with any hit is near 3.1%.
VDR inhibitor = inhibitors of human vitamin D receptor. VDR-SRC2-3 peptide fluorescence polarization, 2 h. Potency, µM, actives largely listed as inhibitors. 400,000 compounds, 0.93% hits
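After 23 nl compound addition and a short centrifugation, plates sat for 2 hours at ambient temperature; polarization of fluorescence then indicated loss of VDR binding to peptide SRC2-3.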
TDP1 inh = inhibitors of human tyrosyl-DNA phosphodiesterase TDP1 | Potency, µM (series often up to 130 µM), most hits filed as inhibitors | 350,000 compounds, 0.28% hits | Q9NUW8 | recombinant TDP1, AlphaScreen DNA substrate cleavage | AID 485290; further: nearly all actives have a fitted effect of over 40% in size
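Signal: AlphaScreen proximity between streptavidin donor and anti-FITC acceptor beads on intact substrate. Reaction: Tdp1 1 nM, substrate 15 nM final, 5 min RT after 15 min compound preincubation.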
S-ASM inh = inhibitors of human secretory acid sphingomyelinase; P17405; placental ASM, HMU-PC fluorogenic substrate, 60 min; Potency, µM (titrated, usually from 57.5 µM), most hits filed as inhibitors; 340,000 compounds, 0.006% hits; AID 504937
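Human placenta-derived ASM preincubated with compound 10 min at room temperature, then reacted with 9 uM (final) fluorogenic HMU-PC substrate for 60 min at 37 C. Stop solution raises pH to 10; fluorescence read at Ex 386/Em 447 nm.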
PLK1 PBD inh = PLK1 (human) polo-box domain binding inhibition | Plk1 PBD binding of FITC phosphopeptide, fluorescence polarization | Potency, µM, hits mostly inhibitors | 360,000 compounds, 2.8% hits | AID 720504; further: series mostly up to about 57 µM; nearly all actives have a fitted effect of over 65% in size
Pin1 inh = blocks the human prolyl isomerase Pin1; 390,000 compounds, 0.009% hits; Pin1 FP peptide displacement, HiFluor488, 10 min; Potency, µM (highest dose often 115 µM), actives largely listed as inhibitors; Q13526; active means well fitted inhibition curve with a large enough effect in the polarisation, with a control signal flat, not every such curve was filed as active; inconclusive means small, poorly fitted or top-dose-only effect, or effect the other way, or a change in a side signal; inactive means no such curve, though single readings can be large or run the other way; the % refers to the polarisation
Tb PFK block = blocks T. brucei phosphofructokinase | Potency, µM (top dose mostly 57.5 µM), usual class: inhibitors | O15648 | 330,000 compounds, 0.17% hits | T. brucei PFK, ADP-Glo luminescence; further: nearly all actives have a fitted effect of over 60% in size
Target sequence (O15648 whole entry, looked up): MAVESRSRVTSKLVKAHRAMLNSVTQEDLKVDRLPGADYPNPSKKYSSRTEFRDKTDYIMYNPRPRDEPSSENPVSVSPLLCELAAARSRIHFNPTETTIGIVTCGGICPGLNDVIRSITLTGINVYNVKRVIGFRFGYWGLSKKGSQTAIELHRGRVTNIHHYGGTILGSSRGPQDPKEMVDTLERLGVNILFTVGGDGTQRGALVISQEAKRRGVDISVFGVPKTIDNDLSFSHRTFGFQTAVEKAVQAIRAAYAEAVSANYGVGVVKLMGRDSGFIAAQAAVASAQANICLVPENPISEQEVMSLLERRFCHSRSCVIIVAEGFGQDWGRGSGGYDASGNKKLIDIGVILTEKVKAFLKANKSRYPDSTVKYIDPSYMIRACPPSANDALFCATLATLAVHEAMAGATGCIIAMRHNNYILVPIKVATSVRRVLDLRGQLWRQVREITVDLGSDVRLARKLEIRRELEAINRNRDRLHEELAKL
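ADP-Glo luminescence quantified ADP after 45 min at room temperature, with 1.25 nM T. brucei PFK, 0.1 mM ATP and 0.5 mM fructose-6-phosphate in pH 8.0 TEA buffer. qHTS titrations up to 57 µM; curves classified by quality.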
A number is an active result. Unless noted, the call rests on the fitted dose curve; in most records, active means well fitted curve in the direction sought with a large enough effect; inconclusive means small, poorly fitted or top-dose-only effect, or another doubt; inactive means no such curve, though single readings can be large; an effect the other way counts as inactive or inconclusive.

What do the screens show for `CCN1CCN(C(=S)NCCOC)CC1`?
VDR inhibitor: inactive; TDP1 inh: inactive; S-ASM inh: inactive; PLK1 PBD inh: 30µM; Pin1 inh: inactive; Tb PFK block: inactive

What do the screens show for `COc1cccc(NC2=CC(=O)CC(C)(C)C2)c1`?
VDR inhibitor: inactive; TDP1 inh: inactive; S-ASM inh: inactive; PLK1 PBD inh: inactive; Pin1 inh: inactive; Tb PFK block: inactive

What do the screens show for `COC(=O)NC(=S)Nc1ccc(Oc2ccc(Cl)cc2Cl)c(Cl)c1`?
VDR inhibitor: inactive; TDP1 inh: inactive; S-ASM inh: inactive; PLK1 PBD inh: 3µM; Pin1 inh: inactive; Tb PFK block: inactive

Results for CCCSS/C(CCO)=C(/C)N(C=O)Cc1cnc(C)nc1N ?
VDR inhibitor: 25µM

What do the screens show for `O=C1C2CCCN2C(=S)N1c1cc(Cl)ccc1Cl` (stereo unspecified)?
VDR inhibitor: inactive; TDP1 inh: inactive; S-ASM inh: inactive; PLK1 PBD inh: inconclusive; Pin1 inh: inactive; Tb PFK block: inactive

What do the screens show for `Clc1ccccc1CNc1ncnc2c1c(-c1ccccc1)cn2-c1ccccc1`?
VDR inhibitor: inactive; TDP1 inh: inactive; Pin1 inh: inactive

Results for O=C(/C=C/c1cccc(OCc2ccccc2)c1)c1cccnc1 ?
VDR inhibitor: 40µM; TDP1 inh: inactive; S-ASM inh: inactive; PLK1 PBD inh: inactive; Pin1 inh: inactive; Tb PFK block: inactive

Results for COc1ccccc1OCCC(=O)NCc1ccc2c(c1)OCO2 ?
VDR inhibitor: inactive; TDP1 inh: inactive; S-ASM inh: inactive; PLK1 PBD inh: 30µM; Pin1 inh: inactive; Tb PFK block: inactive

Results for COc1cccc(CNCCSc2nnnn2-c2ccccc2)c1OC ?
VDR inhibitor: inactive; TDP1 inh: inactive; Pin1 inh: inactive

Results for CCOC(=O)C1CCN(Cc2cc(=O)oc3cc(C)c(Cl)cc23)CC1 ?
VDR inhibitor: inconclusive; S-ASM inh: inactive; PLK1 PBD inh: 26.7µM; Pin1 inh: inactive; Tb PFK block: inactive

Results for CC1=CCC2C(=O)N(C(C)c3ccccc3)C(=O)C2C1 (stereo unspecified) ?
VDR inhibitor: inactive; TDP1 inh: inactive; S-ASM inh: inactive; PLK1 PBD inh: inactive; Pin1 inh: inactive; Tb PFK block: inactive

What do the screens show for `CNC(=O)/C=C1\NC(C)(C)Cc2c1ccc1ccccc21`?
VDR inhibitor: 79.4µM; TDP1 inh: inactive; S-ASM inh: inactive; PLK1 PBD inh: inactive; Pin1 inh: inactive; Tb PFK block: inactive

What do the screens show for `CCOC(=O)c1cc(-c2ccc(OC)cc2)n(CCC(=O)Nc2cccc(C(C)=O)c2)c1C`?
VDR inhibitor: inactive; TDP1 inh: inactive; Pin1 inh: inactive

How did NC(N)=NCCC[C@H](NC(=O)CNC(=O)c1ccccc1)C(=O)Nc1cc(C(F)(F)F)ccc1Cl do in these assays?
TDP1 inh: inactive; Pin1 inh: inactive

Results for CCOC(=O)C1=C(C)N=c2sc(=Cc3cc(Cl)c(OCC(=O)O)c(Cl)c3)c(=O)n2C1c1cccc(OC)c1 (stereo unspecified) ?
PLK1 PBD inh: 27µM

How did CCN(CC)c1ccc(NC(=O)CSc2nnc3nc(C)cc(C)n23)cc1 do in these assays?
VDR inhibitor: inactive; TDP1 inh: inactive; S-ASM inh: inactive; PLK1 PBD inh: 16.8µM; Pin1 inh: inactive; Tb PFK block: inactive

What do the screens show for `CCc1ccc(C(=O)NNC(=O)OC)cc1`?
VDR inhibitor: inconclusive; TDP1 inh: inconclusive; S-ASM inh: inactive; PLK1 PBD inh: 9.5µM; Pin1 inh: inactive; Tb PFK block: inactive

Results for NC(=S)N/N=C/c1ccc(-c2ccccc2)o1 ?
VDR inhibitor: inactive; TDP1 inh: inactive; S-ASM inh: inactive; PLK1 PBD inh: inactive; Pin1 inh: inactive; Tb PFK block: inactive
